Reference: PubChem BioAssay AID720553 (National Center for Advancing Translational Sciences (NCATS), 2013)
About 3,300 (0.97%) of roughly 340,000 compounds were called active.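 The calls were made as follows: active = maximum activity change below -70%; inconclusive = maximum activity change from -70% to -50%; inactive = maximum activity change above -50%.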 Only a selection was taken, and actives are over-represented in it overall.

test system: Potassium voltage-gated channel subfamily H member 2, brain isoform KCNH2 3.1 (human); experiment: qHTS for Inhibitors of KCHN2 3.1: Mutant qHTS; conditions: U2OS KCNH2 3.1, thallium flux FluxOr; hits give low values
How it was run: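 Kinetic fluorescence (2 min after stimulation buffer) measures Tl+ influx through KCNH2 3.1 expressed by viral transduction in U2OS cells; the rate constant is normalized against DMSO controls serving as positive and negative references.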
% is scaled to controls: 0 for no effect and ±100 for the full control effect.

Row | SMILES | activity change
1 | O=C(C1CCN(C2CCN(Cc3ccc4cc(F)ccc4n3)CC2)CC1)N1CCCC1 | -46.6% (inactive)
2 | C[C@H](O)[C@@H]1C(=O)N2CCc3c([nH]c4ccccc34)[C@@H]2C[C@@H]1N(C)C(=O)Nc1ccc(F)cc1 | -6% (inactive)
3 | CCOC(=O)C1(CCOc2ccccc2)CCN(Cc2ccc(C#CCCO)cc2)CC1 | -7.38% (inactive)
4 | CC(=O)Nc1ccc2c3c(ccc([N+](=O)[O-])c13)CC2 | -19% (inactive)
5 | CN1C(=O)/C(=C\c2ccc(-c3ccccc3)o2)SC1=S | -83.7% (active)
6 | O=C(OCc1cn([C@@H]2C[C@H](c3ccc(Cl)cc3)N(Cc3cccs3)C[C@H]2O)nn1)c1ccccc1 | 6.9% (inactive)
7 | C[C@H]1CN([C@@H](C)CO)C(=O)CCCn2cc(nn2)CO[C@@H]1CN(C)C(=O)Nc1ccccc1 | 13.1% (inactive)
8 | C=CCn1c(SCC(=O)NC)nnc1C12CC3CC(CC(C3)C1)C2 | -75% (active)
9 | O=C(Nc1ccncc1)c1c(F)cccc1F | -70.9% (active)
10 | CCN=C1S/C(=C\c2cc(Br)ccc2OCC(=O)OCC)C(=O)N1CC | -71.6% (active)
11 | COc1cccc(OC)c1C(=O)N1CCN(Cc2ccccc2F)CC1 | -6.56% (inactive)
12 | CN1CCN(C2Cc3ccc(Cl)cc3Sc3ccc(F)cc32)CC1 (configuration not stated) | -75.9% (active)
13 | CCOC(=O)C1CCCN(S(=O)(=O)c2ccc(-n3cnnn3)c(C)c2)C1 (configuration not stated) | 10.1% (inactive)
14 | CCCCNC(=O)CSc1nc2n[nH]c(C)c2c(=N)n1-c1cccc(Cl)c1C | -75.1% (active)
15 | C[C@H]1CN([C@@H](C)CO)C(=O)CCCn2nncc2CO[C@@H]1CN(C)S(=O)(=O)c1cccc(C#N)c1 | -3.59% (inactive)
16 | CC1(c2cccc(Br)c2)NC(=O)N(CC(=O)NCCC2=CCCCC2)C1=O (configuration not stated) | -2.93% (inactive)
17 | CCCCCCNC(=O)O[C@]12C[C@@H](C(=O)OC)[C@@H](C(=O)OC)C[C@@]1(O)CN(S(=O)(=O)c1ccc(C)cc1)C2 | -9.12% (inactive)
18 | Cc1ccc(Cc2c(-c3ccc(C)cc3)nc3c4ccccc4ccn23)cc1 | -46.3% (inactive)
19 | CCCNC(=O)C1CC(=O)N(c2ccc(OCc3ccccc3)cc2)C1 (configuration not stated) | -2.11% (inactive)

Row | SMILES | activity change
20 | COc1ccc(S(=O)(=O)N2CCC(C(=O)NCCC(=O)NCCc3cccc(F)c3)CC2)cc1 | -0.519% (inactive)
21 | Cc1ccc(-c2ccc(CN3C(C(C)C)C(=O)N(Cc4cn(CCC5OCCCO5)nn4)CCS3(=O)=O)cc2)cc1 (configuration not stated) | -5.44% (inactive)
22 | CCC1NC(=O)c2cccnc2-n2c1nc1ccc(C)cc1c2=O (configuration not stated) | -12% (inactive)
23 | COc1ccc(-n2c(-c3ccc(Cl)cc3)n[nH]c2=S)c(OC)c1 | -3.64% (inactive)
24 | COc1ccccc1C(CNC(=O)c1cccc(S(=O)(=O)Nc2ccc(F)cc2)c1)N(C)C (configuration not stated) | 0.933% (inactive)
25 | Cc1ccc(C(c2nnnn2CS(=O)(=O)c2ccc(C)cc2)N2CCC(C)CC2)cc1 (configuration not stated) | -72.8% (active)
26 | O=C1C=C(c2cccc(Cl)c2)C[C@@H](c2ccc(F)cc2)C1 | 2.02% (inactive)
27 | CCCN1Cc2cccc(C(=O)Nc3ccc(S(=O)(=O)N4CCCCCC4)cc3)c2C1=O | -4.68% (inactive)
28 | C[C@H]1CN([C@@H](C)CO)C(=O)CCCn2cc(nn2)CO[C@@H]1CN(C)S(=O)(=O)c1ccccc1C#N | -13.5% (inactive)
29 | CCOC(=O)c1cccc(NS(=O)(=O)c2c(C(=O)N3CCCCCC3)c(C)n(C)c2C)c1 | 0.277% (inactive)
30 | O=C1c2ccccc2C(=O)N1CCCc1nc(-c2ccccc2)no1 | 6.34% (inactive)
31 | CCCC[C@@H]1CN=C(N)N1CCc1cccc(F)c1 | 17.6% (inactive)
32 | COc1cc(C2C(C(=O)Nc3ccccc3OC)=C(C)Nc3ncnn32)ccc1O (configuration not stated) | -70.3% (active)
33 | CCCCCCN1C[C@@H](O)[C@H](n2cc(COC(=O)c3ccccc3)nn2)C[C@@H]1c1ccc(Cl)cc1 | -8% (inactive)
34 | OC(COc1ccccc1)CN1CCN(c2cccc(Cl)c2)CC1 (configuration not stated) | -33.9% (inactive)
35 | O=C(Nc1ccc(Cl)cn1)c1ccccc1-c1ccccc1 | -14.9% (inactive)
36 | COc1ccc(-c2[nH]nc3c2C(c2ccncc2)C(C#N)=C(N)O3)cc1 (configuration not stated) | 4.99% (inactive)
37 | CCc1noc(C)c1C(=O)OCC(=O)c1ccc(NC(=O)CC(C)C)cc1 | 7.88% (inactive)
38 | CCc1c(N=O)c(-c2ccccc2)n(O)[n+]1[O-] | -12.8% (inactive)

Row | SMILES | activity change
39 | CC(=O)c1ccc(OCC(=O)N(C)C2CCS(=O)(=O)C2)cc1 (configuration not stated) | -6.59% (inactive)
40 | CC(C)N1C(=O)N(c2ccccc2)C(C)(O)CC1(C)C (configuration not stated) | -71.4% (active)
41 | CC1CCC2(CC1)NC(=O)N(CC(=O)NCc1ccco1)C2=O (configuration not stated) | 15.5% (inactive)
42 | CCOc1cc(/C=N/Nc2cc(C)nc3ccc(C)cc23)ccc1O | -2.46% (inactive)
43 | O=C(c1ccc(OC2CCN(Cc3ccccn3)CC2)cc1)N1CCCCCC1 | 10% (inactive)
44 | CC1=C(C(=O)Nc2cccc(C(=O)NCC(C)c3ccccc3)c2)SCCO1 (configuration not stated) | 3.22% (inactive)
45 | Cc1ccc(NC(=O)c2ccc(Oc3ncccn3)cc2)cc1 | 10.8% (inactive)
46 | C[C@H]1CN([C@@H](C)CO)S(=O)(=O)c2ccc(Br)cc2O[C@H]1CN(C)C(=O)c1cnccn1 | 10.6% (inactive)
47 | O=C(CC(CC(=O)c1ccccc1)c1ccco1)c1ccccc1 | -1.01% (inactive)
48 | Cc1[nH]c2ccccc2c1CCN(Cc1cccs1)C(=S)NC(C)(C)C | -70.5% (active)
49 | NC(=S)NN=Cc1ccc(OC(=O)COc2cc(Cl)c(Cl)cc2Cl)cn1 | -0.923% (inactive)
50 | COc1ccc(S(=O)(=O)N2CCN(CC(=O)N3CCNC3=O)CC2)cc1OC | 12.9% (inactive)
51 | Cc1ccc(S(=O)(=O)NN=C2CC(C)(C)CC(=O)C2(C)C)cc1 | -9.11% (inactive)
52 | CCN(CC)C(=O)C(C)N1c2cccc3cccc(c23)S1(=O)=O (configuration not stated) | -7.96% (inactive)
53 | COc1cccc(OCC(=O)NCCS(=O)(=O)N2CCN(c3ccccc3)CC2)c1 | -1.4% (inactive)
54 | NC1=NC[C@@H](Cc2ccc(O)cc2)N1CC1CCCCC1 | 19% (inactive)
55 | O=C(NCCCN1CCN(c2ccc(F)cc2)CC1)Nc1ccc([N+](=O)[O-])cc1 | -86.7% (active)
56 | CCCCCCNC(=O)O[C@H]1CN(C(=O)OC(C)C)N(C(=O)OC(C)C)[C@@H]2CN(S(=O)(=O)c3ccc(C)cc3)C[C@]12O | 0.662% (inactive)
57 | Cc1ccc(/C=C/C(=O)Nc2cc(S(=O)(=O)N3CCCCCC3)ccc2OCC(F)(F)F)o1 | -83.4% (active)
